Most compounds without a hit are left out; they make up all but 4% or so of the library.
HIF-2a inh: blocks HIF-2a reporter activity | hit rate 0.72% among 360,000 | 786-0 RCC cells HIF-2a reporter, luciferase luminescence, overnight | inhibition, % at 18.8 µM | AID 624352;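 active = inhibition of the luminescence signal of 40% or more relative to plate controls, in a single-dose primary screen at 18.75 µM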
Peg3 promoter: reduces Peg3 promoter-driven luciferase expression in HeLa; HeLa PEG-Prom luciferase reporter, luminescence, overnight; inhibition, % at 20 µM; hit rate 1.7% among 360,000;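 active = inhibition of at least 50% at 20 µM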
TWEAK-Fn14 inh: TWEAK-Fn14 signaling inhibition; TWEAK-stimulated Fn14 reporter cells, luciferase luminescence, 8 h; inhibition, % at 10 µM; hit rate 2% among 360,000; AID 1159606; in the data active = inhibition above about 50%
CF NFkB block: cystic fibrosis NF-kB activation inhibition. KKLEB NF-kB-GFP reporter, PAF-induced, GFP fluorescence overnight. inhibition, % at 5 µM. hit rate 0.86% among 360,000;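 active = at least 50% inhibition at 5 µM, scaled per plate between neutral and stimulator controls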;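 also: PAF is a Pseudomonas aeruginosa culture filtrate used as stimulus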
KKLEB tox: counter-screen for CF NF-kB inhibitors: cytotoxicity. activity change (cytotoxicity), % at 5 µM. hit rate 0.36% among 360,000. KKLEB CF airway cells viability, ATPlite luminescence, overnight; stronger effect = lower value; cells stimulated with P. aeruginosa culture filtrate;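 active = corrected activity change at or below -50% at 5 µM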
TROY signal inh: blocks TROY-dependent signaling in reporter cells; Q293 LMP1-TROYcd NF-kB luciferase reporter, 4 h; inhibition, % at 10 µM; hit rate 0.98% among 360,000; AID 1347056;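 active = compounds whose plate-normalised and pattern-corrected inhibition of the luciferase reporter signal at the single screening dose is 50% or more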
Mdm2 MdmX conf: confirmation of inhibitors of human Mdm2/MdmX interaction, set 2; SaOS-2 split-luciferase Mdm2/MdmX complementation, luminescence; inhibition, % at 8 µM; hit rate 99% among 740; shares compounds with HIF-2a inh;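 active = mean inhibition of the luminescence signal across two replicates at or above 26 percent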
Target sequence (O15151 whole entry, looked up): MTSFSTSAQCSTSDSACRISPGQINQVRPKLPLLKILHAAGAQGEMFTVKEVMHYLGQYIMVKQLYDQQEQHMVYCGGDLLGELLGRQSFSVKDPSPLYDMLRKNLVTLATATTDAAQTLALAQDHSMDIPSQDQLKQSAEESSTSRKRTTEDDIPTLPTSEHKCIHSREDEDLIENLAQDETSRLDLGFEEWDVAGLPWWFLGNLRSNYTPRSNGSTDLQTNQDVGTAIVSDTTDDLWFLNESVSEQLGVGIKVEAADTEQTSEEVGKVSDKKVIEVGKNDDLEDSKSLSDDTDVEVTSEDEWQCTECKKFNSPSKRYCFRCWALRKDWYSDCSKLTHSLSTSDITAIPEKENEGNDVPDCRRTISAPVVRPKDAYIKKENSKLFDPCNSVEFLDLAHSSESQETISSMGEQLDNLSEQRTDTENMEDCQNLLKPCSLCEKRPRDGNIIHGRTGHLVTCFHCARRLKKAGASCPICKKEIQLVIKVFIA
Target sequence (Q00987 whole entry, looked up): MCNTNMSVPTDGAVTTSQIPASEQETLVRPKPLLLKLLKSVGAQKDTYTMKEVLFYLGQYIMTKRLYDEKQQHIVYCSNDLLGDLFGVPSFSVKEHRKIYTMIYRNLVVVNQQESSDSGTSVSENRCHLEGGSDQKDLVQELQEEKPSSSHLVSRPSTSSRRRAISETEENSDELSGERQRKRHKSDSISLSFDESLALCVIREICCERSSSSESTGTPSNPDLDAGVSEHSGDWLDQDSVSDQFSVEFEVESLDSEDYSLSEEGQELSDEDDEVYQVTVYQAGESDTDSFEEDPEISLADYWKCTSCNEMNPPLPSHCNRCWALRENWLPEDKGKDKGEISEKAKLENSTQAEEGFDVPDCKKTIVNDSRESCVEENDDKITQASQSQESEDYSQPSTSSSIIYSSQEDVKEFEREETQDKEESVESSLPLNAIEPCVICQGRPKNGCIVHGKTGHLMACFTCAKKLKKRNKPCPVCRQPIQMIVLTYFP
HIF-2a conf: HIF-2a inhibition, single concentration confirmation | AID 651580 | shares compounds with HIF-2a inh | 786-0 RCC cells, HIF-2a luciferase reporter luminescence, overnight | inhibition, % at 18.8 µM | hit rate 56% among 1,800;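 active = mean inhibition across four replicates of at least 40 percent at the single tested concentration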
HIF-1a counter: HIF-1a inhibition counter-screen for HIF-2a hits | shares compounds with HIF-2a inh | MiaPaCa-2 HIF-1a luciferase reporter, desferoxamine, overnight | inhibition, % at 18.8 µM | hit rate 72% among 1,800 | AID 651589;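 active = mean inhibition of the reporter signal across four replicates at the single tested dose of 50% or more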
A number is an active result; . = inactive; / = no result shown.

SMILES	HIF-2a inh	Peg3 promoter	TWEAK-Fn14 inh	CF NFkB block	KKLEB tox	TROY signal inh	HIF-2a conf	HIF-1a counter	others
Cc1cc(C)n(-c2ncc(C#N)cn2)n1	49	.	.	.	.	.	.	.
COc1ccc([N+](=O)[O-])c(S(=O)(=O)c2ccccc2)n1	82	111	97	85	-55	72	88	84	Mdm2 MdmX conf=103
COc1ccc(NC(=O)[C@@H]2CCCN2S(=O)(=O)c2ccccc2F)cc1S(=O)(=O)N1CCCCC1	.	.	.	.	.	.	/	/
CC(C)(C)n1nc(-c2ccc(Cl)cc2)c2c(N)ncnc21	62.7	69.3	.	.	.	.	43.4	80.0
C=CS(=O)(=O)c1sc(Cl)c(N2CCOCC2)c1[N+](=O)[O-]	65.8	106.2	.	.	.	.	75.0	.
Cc1cc(Cl)n2c(nc3cc(F)c(F)cc32)c1C#N	95	110	69	89	-69	.	58	100
CCOC(=O)c1c(C)nn(-c2ccc(NC(=O)/C=C/C(=O)O)cc2)c1C	74.5	.	60.7	.	.	.	48.2	.
CC(C)C[C@@H]1CC2=C(C(=O)OC(C)(C)O2)[C@H](CCc2ccccc2)O1	.	/	.	/	/	.	/	/
O=[N+]([O-])c1cccnc1S(=O)(=O)c1ccccc1	55	82	95	82	-68	.	.	.	Mdm2 MdmX conf=102
COC(=O)Cn1ccc(-c2ccc(Cl)cc2)c(C#N)c1=O	57	.	.	.	.	.	.	.
CCCCCCCCNCCS(=O)(=O)NCCCCCCCC	51	95	.	.	.	.	.	106
CCC1Cc2[nH][nH]c(=O)c2C(CC)O1 (configuration not stated)	.	/	.	/	/	.	/	/
COc1cccc(C(C(=O)NC2CCCC2)N2CCN(c3cc(C)nc4ccccc34)CC2)c1OC (configuration not stated)	.	/	/	/	/	/	/	/
CC1=C/C(=N\OS(=O)(=O)c2ccccc2)C(C)=CC1=O	65	106	.	.	.	.	/	/	Mdm2 MdmX conf=103
Cc1ccc(CNC(=O)c2ccc(N3CCC4(CC3)CC(c3cccc(Br)c3)=NO4)c(NC(=O)c3ccc(Cl)c([N+](=O)[O-])c3)c2)cc1	.	.	.	.	.	.	/	/
CC(C)CC(NC(=O)OCc1ccccc1)C(=O)NC(Cc1ccccc1)C(=O)CCl (configuration not stated)	48	93	.	.	.	.	73	87
CN(C)S(=O)(=O)c1cccc(C(=O)OCC(=O)c2c(N)n(C)c(=O)n(C)c2=O)c1	40.8	.	.	.	.	.	.	.
c1ccc(NCCSc2nc3ccccc3s2)cc1	.	.	.	.	.	.	/	/
COc1ccccc1CCC(=O)Nc1ccc(S(=O)(=O)Nc2ncccn2)cc1	.	.	.	.	.	.	/	/
COc1ccc(C(=O)/C=C/C(=O)N(CC(=O)NC2CCCCC2)Cc2ccccc2OC)c(O)c1	81	104	91	87	-63	91	89	105
O=C(Nc1ccc2ccccc2c1)C(c1ccccc1)n1c(=O)c(-c2cc3ccccc3[nH]2)nc2ccccc21 (configuration not stated)	.	/	/	/	/	/	/	/
Cn1c(=O)c(C(=O)NCCc2ccc(Cl)cc2)c(O)c2ccccc21	.	.	.	.	.	.	/	/
Cc1ccc2nc(-c3ccc(NC(=O)COC(=O)c4cncc(Br)c4)cc3)sc2c1	.	.	.	.	.	.	/	/
CC(=O)c1c(OC(=O)c2ccc(C)cc2)c2ccccc2n1C	.	.	.	.	.	.	/	/
Cc1nnc(SCC(=O)Nc2nc(-c3ccccc3)cs2)n1N	.	.	.	.	.	.	/	/
SMILES	HIF-2a inh	Peg3 promoter	TWEAK-Fn14 inh	CF NFkB block	KKLEB tox	TROY signal inh	HIF-2a conf	HIF-1a counter	others
CCOc1cc(C=C(C(=O)OC)C(=O)OC)ccc1OCc1ccc([N+](=O)[O-])cc1	92	107	83	.	.	52	98	107
CN(C)S(=O)(=O)c1cc(NC(=O)COC(=O)c2nc(Cl)ccc2Cl)ccc1Cl	.	.	.	.	.	.	/	/
COc1cccc(CNC(=O)Cn2ccc3cc(S(=O)(=O)N4CCCCCC4)ccc32)c1OC	.	.	.	.	.	.	/	/
O=C(O)c1ccc(CNC(=O)c2ccc3c(c2)C(=O)N(Cc2cccnc2)C3=O)cc1	.	.	.	.	.	.	/	/
COc1ccc(NC(=S)NC(NC(=O)/C=C/c2ccccc2)C(Cl)(Cl)Cl)cc1 (configuration not stated)	65.8	53.3	.	.	.	.	.	.
CN(CCO)c1cc(Sc2nc3ccccc3s2)c2nonc2c1[N+](=O)[O-]	86	104	.	.	.	.	89	73
CC(C)c1ccc(NC(=O)CSc2nc(=O)[nH]c3c2CCCC3)cc1	.	.	.	.	.	.	/	/
O=C(COC(=O)c1ccc[nH]c1=O)Nc1ccc(N2CCCCC2)cc1	90.8	.	87.5	.	.	56.0	95.1	74.1
Cc1c(Cl)sn(-c2ccc(Cl)cc2)c1=O	48	108	.	79	-90	.	/	/	Mdm2 MdmX conf=102
Cc1cc(C)cc(N(CC(=O)Nc2ccc(-c3nc4ccc(C)cc4s3)cc2)S(C)(=O)=O)c1	.	.	.	.	.	.	/	/
CCOC(=O)COc1ccc(S(=O)(=O)N2CCN(c3ccccc3F)CC2)cc1	47.5	.	.	.	.	.	.	.
O=S1(=O)CC(N2CCN(CCO)CC2)CN1C1CCCCC1 (configuration not stated)	.	.	.	.	.	.	/	/
CCC1CCCCN1CCCNC(=O)C1CCN(Cc2nc(-c3ccc(Cl)cc3)oc2C)CC1 (configuration not stated)	.	80	.	.	.	.	/	/	Mdm2 MdmX conf=102
CSc1ccc(CN2CCc3c([nH]c4ccccc34)C2)cc1	.	.	.	.	.	.	/	/
CC(=NN1CC(=O)NC1=O)c1ccc([N+](=O)[O-])o1	.	.	.	.	.	.	/	/
CCCc1cc(=O)n2nc(N3CCC(C(=O)NCc4ccco4)CC3)sc2n1	.	.	.	.	.	.	/	/
COc1ccc(C(=O)/C=C/C(=O)N(Cc2ccccc2)C(C(=O)NC2CCCCC2)c2ccncc2)c(O)c1 (configuration not stated)	40	.	.	.	.	.	.	.
OC(COc1ccc(CNCCc2ccc(C(F)(F)F)cc2)cc1)CN1CCCCC1 (configuration not stated)	.	104	.	.	.	.	/	/	Mdm2 MdmX conf=104
Cc1ccccc1S(=O)(=O)NCC1CCCO1 (configuration not stated)	.	.	.	.	.	.	/	/
O=C(O)c1cc2nc3c(c(C(F)(F)F)n2n1)CCCC3	.	.	.	.	.	.	/	/
COC(=O)Cc1ccccc1NS(=O)(=O)c1ccc(C)cc1	.	/	/	/	/	/	/	/
O=C1Nc2ccccc2/C1=C/C(=O)c1cccs1	54	.	.	.	.	.	.	.
Cc1cc(C)n(CCC(=O)N/N=C/c2ccc(O)cc2)n1	.	.	.	.	.	.	/	/

Screening results as filed in PubChem.
